The entries come from a sample that favours hits as a whole.
ERG-DNA inh: ERG Ets/DNA interaction inhibition; Potency, µM (highest dose often 76.9 µM), without a hit: top-dose FP activity, negative = inhibition, usual class: inhibitors; P11308; fluorescence polarization, His-ERG Ets domain / labelled DNA; AID 624246; 370,000 compounds, 0.028% hits; active means well fitted inhibition curve with a large enough effect in the polarisation, with a control signal flat; inconclusive means small, poorly fitted or top-dose-only effect, or effect the other way, or a change in a side signal; inactive means no such curve, though single readings can be large or run the other way; the % refers to the polarisation;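 further: polarization taken with two DNA probes labelled with fluorescein and Texas red; potency means the concentration at half of the fitted maximal effect; % of control where 0% means no effect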
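His-tagged ERG Ets domain (1 uM in the protein solution; 300mM KCl, 50mM Tris-HCl, 1mM EDTA, 1mM DTT, pH 7.5) received compound, then a probe mix of 5 nM fluorescein-DNA and 100nM Texas-615-DNA. Fluorescence polarization was read for both dyes.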
TR SRC2 fluor cs: counter-screen for TRb-SRC2 inhibitors: fluorescence interference; TRb/SRC2 Texas Red total fluorescence interference; Potency, µM (titrated, usually from 106 µM), without a hit: at the top dose fluorescence change, negative = quenching; 280,000 compounds, 0.29% hits; AID 1479; active means well fitted curve in either direction with a large enough effect; inconclusive means small, poorly fitted or top-dose-only effect; further: potency means the concentration at half of the fitted maximal effect; on the % scale 0 is the no-effect control and ±100 the full control effect
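Human TRβ ligand-binding domain (0.6 uM) and Texas Red SRC2 peptide (20 nM) in Tris buffer with 1 uM T3 and 5% DMSO were incubated with pinned compound for 5 hr at ambient temperature. Total fluorescence was computed as S + 2P (555/632 nm).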
TRb SRC2 PPI: inhibitors of human thyroid hormone receptor beta-SRC2 interaction | TRbeta-SRC2 peptide binding, fluorescence polarization; receptor liganded with 1 µM T3 | Potency, µM (highest dose often 106 µM), for inactives: at the top dose activity change, negative = inhibition, actives largely listed as inhibitors | P10828 | 280,000 compounds, 0.065% hits;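 further: potency means the concentration at half of the fitted maximal effect; plate controls were bound peptide for no effect and peptide without receptor for full effect; nearly all actives have a fitted effect of over 50% in size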
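TRb LBD 0.6 uM + Texas Red SRC2 peptide 20 nM, 1 uM T3, Tris buffer w/ 5% DMSO; compound pinned, 5 h RT; FP read ex 555/em 632; normalized to unbound and bound controls.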
RGS12 GoLoco inh-1: RGS12 GoLoco-Gai1 interaction inhibition | Gai1:RGS12 GoLoco peptide FP, rhodamine, 10 min | Potency, µM (titrated, usually from 61.6 µM), for the others: at the top dose activity, negative = inhibition, most hits filed as inhibitors | P63096 | 230,000 compounds, 0.44% hits; active means well fitted inhibition curve with a large enough effect, not every such curve was filed as active; inactive means no such curve, though single readings can be large or run the other way; further: potency means the concentration at half of the fitted maximal effect; on the % scale 0 is the no-effect control and ±100 the full control effect; nearly all actives have a fitted effect of over 30% in size
RGS12 GoLoco inh-2: confirmation of human RGS12 GoLoco motif inhibitors; AID 2390; 110 compounds, 50% hits; shares compounds with RGS12 GoLoco inh-1; Gai1/rhodamine-RGS12 GoLoco peptide fluorescence polarization; Potency, µM (series often up to 57.1 µM), for the others: at the highest dose activity, negative = inhibition, hits mostly inhibitors
Target sequence (O14924 whole entry, looked up): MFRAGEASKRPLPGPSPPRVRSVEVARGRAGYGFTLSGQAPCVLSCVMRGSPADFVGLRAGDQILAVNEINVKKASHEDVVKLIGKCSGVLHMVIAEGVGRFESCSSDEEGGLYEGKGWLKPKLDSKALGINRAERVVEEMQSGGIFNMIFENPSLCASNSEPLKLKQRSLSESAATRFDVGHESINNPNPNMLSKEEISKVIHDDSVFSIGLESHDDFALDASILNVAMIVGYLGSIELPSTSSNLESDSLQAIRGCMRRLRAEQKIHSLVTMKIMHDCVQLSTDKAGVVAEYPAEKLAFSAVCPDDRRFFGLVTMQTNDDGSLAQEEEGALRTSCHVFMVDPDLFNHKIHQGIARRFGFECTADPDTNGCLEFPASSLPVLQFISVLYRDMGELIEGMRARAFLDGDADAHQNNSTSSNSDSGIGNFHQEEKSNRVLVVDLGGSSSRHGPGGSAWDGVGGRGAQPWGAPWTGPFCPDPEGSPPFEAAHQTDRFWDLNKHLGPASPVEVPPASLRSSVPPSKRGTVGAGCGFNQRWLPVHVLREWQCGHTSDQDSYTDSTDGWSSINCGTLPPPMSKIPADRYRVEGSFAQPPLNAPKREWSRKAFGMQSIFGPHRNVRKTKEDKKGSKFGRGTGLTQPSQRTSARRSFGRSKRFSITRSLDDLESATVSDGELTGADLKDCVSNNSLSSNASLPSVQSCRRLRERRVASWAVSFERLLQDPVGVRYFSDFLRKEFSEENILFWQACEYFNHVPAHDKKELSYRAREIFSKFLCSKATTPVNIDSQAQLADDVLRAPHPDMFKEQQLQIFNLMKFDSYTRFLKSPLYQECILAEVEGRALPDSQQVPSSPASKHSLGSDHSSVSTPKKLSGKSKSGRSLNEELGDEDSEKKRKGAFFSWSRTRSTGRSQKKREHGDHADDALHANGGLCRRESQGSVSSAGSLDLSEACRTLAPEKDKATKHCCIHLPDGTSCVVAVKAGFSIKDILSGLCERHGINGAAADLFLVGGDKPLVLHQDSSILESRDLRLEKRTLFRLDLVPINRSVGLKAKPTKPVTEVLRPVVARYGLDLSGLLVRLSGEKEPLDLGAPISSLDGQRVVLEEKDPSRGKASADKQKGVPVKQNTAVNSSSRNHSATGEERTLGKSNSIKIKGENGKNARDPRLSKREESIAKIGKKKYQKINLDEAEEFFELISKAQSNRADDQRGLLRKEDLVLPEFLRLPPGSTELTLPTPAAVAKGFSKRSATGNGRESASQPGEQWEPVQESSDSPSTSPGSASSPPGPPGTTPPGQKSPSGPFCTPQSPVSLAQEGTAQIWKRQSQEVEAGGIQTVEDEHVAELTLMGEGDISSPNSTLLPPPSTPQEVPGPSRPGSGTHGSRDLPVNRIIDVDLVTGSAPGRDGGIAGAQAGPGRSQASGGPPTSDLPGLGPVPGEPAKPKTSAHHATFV
The depositor's hits bear a star; ? = inconclusive; / = no result given; ! = not confirmed by another sample; [ ] = dose if it differs, or a comment. Unless noted, the call rests on the fitted dose curve; in most records, active means well fitted curve in the direction sought with a large enough effect; inconclusive means small, poorly fitted or top-dose-only effect, or another doubt; inactive means no such curve, though single readings can be large; an effect the other way counts as inactive or inconclusive.

SMILES	ERG-DNA inh	TR SRC2 fluor cs	TRb SRC2 PPI	RGS12 GoLoco inh-1	RGS12 GoLoco inh-2
O=S(=O)(O)C(c1ccccc1)[C@@H](O)c1ccccc1 (some centres undefined)	/	/	/	-1%[14.2 µM]	/
C[N+]1(CC(=O)OC2CCCCCCCCCCC2)CCCC1	5%	2%	7%	-36%	/
COc1ccc(OC)c(CCNC(=O)Cn2sc3nc(C)cc(C)c3c2=O)c1	/	-6%	-9%	11µM*	4µM*
Cc1cc2ccccc2n1CCNC(=O)c1cccs1	32µM*	7%	2%	-6%	/
C=CCc1ccccc1OCC(O)CN1CCN(c2ccccc2)CC1 (centres undefined)	-1%	1.6µM*[quencher]	?	/	/
CCCCNC(=O)Cn1c(=O)n(C)c2ccccc21	3%	-2%	6%	1%	/
C[C@H]1Cc2c(COc3ccccc3)nc3c(c2CO1)CN(S(=O)(=O)c1ccc(Cl)c2nonc12)CC3	/	-5%[11.2 µM]	-4%[11.2 µM]	-3%[14.2 µM]	/
COc1ccc(CSCC(=O)N/N=C/c2ccc(OCC(=O)N3CCCCC3)cc2)cc1	/	-1%	-6%	3.5µM*	?
CC(=O)CC(=O)Nc1ccc(Cl)cn1	-7%	-1%	-1%	11%	/
Cc1[nH]c2c(ccc3cccnc32)c1C	-8%	-3%	2%	2%	/
CCC(C)NC(=O)COC(=O)c1csc2c1CCCC2 (centres undefined)	17%	0.0004µM*[quencher]	?	-2%	/
Cc1cc(C(=O)COC(=O)CNS(=O)(=O)c2ccc3ccccc3c2)c(C)n1-c1ccccc1	-3%	200µM*[quencher]	-11%	16%	/
Cc1c(C)c(C)c(CC2(C)CSC2)c(CC2(C)CSC2)c1C	/	/	/	3%[14.2 µM]	/
CCSc1ccc2cc(OC)ccc2[n+]1CC	1%	-3%	2%	2.5µM*	/
Cc1n(CC(O)COCc2ccccc2)c2ccccc2[n+]1C (centres undefined)	-1%	-1%	-2%	8.9µM*	13µM*
C=CCc1cc(/C=N\NC(=O)CSc2nnc(CCCc3ccc(OC)c(C)c3)o2)cc(OC)c1O	1%	3%	-1%	14µM*	?
O=C(N/N=C/c1ccc(O)c(O)c1)N/N=C/c1ccc(O)c(O)c1	-9%	/	/	/	/
COc1ccc(/C=C/c2ccccc2)cc1C1C2C=CCCC2(C)C(=O)N1Cc1ccccc1 (centres undefined)	/	-1%	7%	/	/
CCN1CCN(C(=O)Cn2c(-c3cccs3)cc3ccccc32)CC1	-3%	6%	3%	/	/
CCC(=O)Nc1ccc(-c2nnc(SCC(=O)NCC3CCCO3)n2C)cc1 (centres undefined)	1%	-2%	10%	-6%	12%
O=C(NCCc1ccccc1)c1nnc(Cc2cccc(F)c2)o1	5%	0.0056µM*[quencher]	-23%	/	/
CCC1CC=CC2C1C(=O)N(Cc1ccccc1)C2c1cc(C)ccc1F (centres undefined)	/	0%	2%	/	/
CC(=O)CC(=O)Nc1ccccc1C	/	-5%[201 µM]	-2%[201 µM]	/	/
O=c1[nH]c(SCc2c(Cl)c(Cl)c(Cl)c(Cl)c2Cl)nc(=S)[nH]1	/	/	/	4%[14.2 µM]	/
COC(=O)c1ccc2c(c1)nc(C)n2CCO	-1%	10%	-11%	0%	/
SMILES	ERG-DNA inh	TR SRC2 fluor cs	TRb SRC2 PPI	RGS12 GoLoco inh-1	RGS12 GoLoco inh-2
Cc1cc(C)c2c(=O)n(CC(=O)Nc3cccc(Cl)c3C)sc2n1	6%	0%	2%	4µM*	14µM*
CCOc1ccccc1NC(=O)Cc1coc2c(C)c(C)ccc12	2%	35µM*[quencher]	-12%[53 µM]	/	/
CSc1nc(N)nc(SCC(=O)Nc2ccc(Cl)cc2)c1C#N	0%	0%	7%	53%	/
CCn1c(SCC(=O)N(C(C)C)C(C)C)nnc1-c1cc2ccccc2cc1O	5%	-4%	-1%	3.2µM*	?
COc1ccc(N)c2c1C(=O)c1ccccc1C2=O	?	50µM*[fluorescent]	32µM*	48%	/
O=C=NCCCCCCN=C=O	/	-4%[201 µM]	-1%[201 µM]	/	/
COc1c(-c2coc3cc4c(cc3c2=O)CC(O)C(C)(C)O4)ccc2c1C=CC(C)(C)O2 (centres undefined)	/	-2%	9%	-29%	/
O=C(O)c1ccc(/C=N\N=C2c3ccccc3-c3ccccc32)cc1	/	/	/	1%[14.2 µM]	/
O=C(CSc1nnc(-c2ccccc2)n1-c1ccccc1)NCc1ccco1	0%	3%	0%	-7%	7%
OCCOCCOCCOCCOCCO	/	0%[201 µM]	4%[201 µM]	/	/
O=C(Nc1cccc(Nc2cc(Nc3cccc(C(F)(F)F)c3)ncn2)c1)C1CC1	/	/	/	/	6%
Cc1[nH]c2ccccc2c1C(=O)CN1CCN(C2CCCCC2)CC1	/	-3%	0%	1.8µM*	?
CCOC(=O)C1=C(C)NC(C)=C(C(=O)OC)[C@@H]1c1cccc(Cl)c1Cl	/	0%[53 µM]	-4%[53 µM]	6%[21.6 µM]	/
CC(=O)Nc1cc(OC(C)=O)c2nonc2c1OC(C)=O	5%	-22%	1.6µM*	-16%	/
O=C(O)c1ccc(NC2=C(Cl)C(=O)c3ccccc3C2=O)cc1	4%	-5%	7%	-14%	/
O=C(O)CNC(=O)[C@@H](CS)Cc1ccccc1	/	-2%[53 µM]	-6%[53 µM]	-5%[21.6 µM]	/
NCCC[C@@H](CC(=O)N[C@@H]1CCNC[C@H]1C(=O)N[C@H](CC(=O)N[C@@H](CCC(=O)O)CC(=O)O)Cc1ccccc1)NC(=O)C[C@H](Cc1c[nH]c2ccccc12)NC(=O)[C@@H]1CCCC[C@H]1N	/	-1%	0%	20µM*	/
Cn1c(SCC(=O)Nc2ccc3c(c2)oc2ccccc23)nnc1-c1ccccc1	/	0%	-5%	3.5µM*	7.9µM*
CCOc1ccc(C2c3c(oc4ccc(C)cc4c3=O)C(=O)N2CCCN(C)C)cc1 (centres undefined)	-15%	3%	0%	/	/
O=C(CCS(=O)(=O)c1ccc(Br)s1)Nc1c(F)cccc1F	11%	398µM*[quencher]	?	/	/
O=C1c2cccc3c(O)ccc(c23)C(=O)N1Cc1ccco1	?	-7%	-6%	11µM*	10µM*
CO/N=C(/C(=O)N[C@H]1C(=O)N2C(C(=O)O)=C(COC(C)=O)CSC12)c1csc(N)n1 (some centres undefined)	/	0%	4%	7.9µM*	3%
CCn1c(C)nc2cc(C(=O)NNC(=O)CCC3CCCCC3)ccc21	0%	3.5µM*[quencher]	?	58%	/
CCOC(=O)c1c(NC(=O)/C=C/c2ccc(OC)c(OC)c2)sc(C(C)=O)c1C	3%	562µM*[quencher]	-19%[53 µM]	/	/
CN(Cc1ccccc1)C1=CC(=[N+]2CCCCC2)CC(C)(C)C1	1%	-4%	7%	-51%	/
CC1=C(\C=C/C(C)=C/C=C\C(C)=C\C(=O)O)C(C)(C)CCC1	/	-1%	-7%	2%	/
Cc1cc(C)c2c(=O)n(CC(=O)Nc3ccc(Br)c(C)c3)sc2n1	5%	-3%	2%	-26%	-14%

From PubChem
